We go through eight compounds from PubChem BioAssay (Tox21).

Values joined by “and” are separate entries in the source; they are usually repeats but may differ in a detail not shown here. Equal entries are not always repeated. A number with no mark means an inactive call. Results filed as inconclusive are left out. Active and inactive are the calls of the source. Unless noted, calls follow the shape of the dose curve; as a rule, active = well fitted curve in the direction sought with a large enough effect in the repeat runs; inconclusive = weak or mixed curves; inactive = no such curve, though single readings can be large; an effect the other way counts as inactive or inconclusive.

Experiment [1] in a line: qHTS assay to identify small molecule agonists of the estrogen receptor alpha (ER-alpha) signaling pathway in the presence of an antagonist - cell viability counter screen (AID 1259386).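 Also: series mostly up to about 92 µM; cells exposed to compounds for 22 h at 37 °C before the viability read; nearly all actives have a fitted effect of over 30% in size.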 In a few lines: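 The test measures whether compounds kill ER-alpha reporter cells (VM7Luc4E2) under antagonist co-treatment (ICI-182,780, 10.0nM). Fluorescence from CellTiter-Fluor is read after a 22hr exposure.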
(qHTS replaces the single test concentration by a dilution series.)

In experiment [2] the target is Progesterone receptor (Homo sapiens) (UniProt P06401). Nature of the experiment: qHTS assay to identify small molecule antagonists of the progesterone receptor (PR) signaling pathway (AID 1346795; active = well fitted inhibition curve with a large enough effect in the signal ratio in the repeat runs, not every such curve was filed as active; the % refers to the signal ratio). In a few lines: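 Antagonist mode with agonist R5020 at 1 nM final and 16 hr incubation at 37C. Reporter was beta-lactamase driven by UAS in HEK293T (PR-UAS-bla), 2% charcoal-stripped serum; signal from LiveBLAzer FRET substrate, 2 hr at room temperature.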
Progesterone receptor (Homo sapiens), sequence (P06401 whole entry, looked up): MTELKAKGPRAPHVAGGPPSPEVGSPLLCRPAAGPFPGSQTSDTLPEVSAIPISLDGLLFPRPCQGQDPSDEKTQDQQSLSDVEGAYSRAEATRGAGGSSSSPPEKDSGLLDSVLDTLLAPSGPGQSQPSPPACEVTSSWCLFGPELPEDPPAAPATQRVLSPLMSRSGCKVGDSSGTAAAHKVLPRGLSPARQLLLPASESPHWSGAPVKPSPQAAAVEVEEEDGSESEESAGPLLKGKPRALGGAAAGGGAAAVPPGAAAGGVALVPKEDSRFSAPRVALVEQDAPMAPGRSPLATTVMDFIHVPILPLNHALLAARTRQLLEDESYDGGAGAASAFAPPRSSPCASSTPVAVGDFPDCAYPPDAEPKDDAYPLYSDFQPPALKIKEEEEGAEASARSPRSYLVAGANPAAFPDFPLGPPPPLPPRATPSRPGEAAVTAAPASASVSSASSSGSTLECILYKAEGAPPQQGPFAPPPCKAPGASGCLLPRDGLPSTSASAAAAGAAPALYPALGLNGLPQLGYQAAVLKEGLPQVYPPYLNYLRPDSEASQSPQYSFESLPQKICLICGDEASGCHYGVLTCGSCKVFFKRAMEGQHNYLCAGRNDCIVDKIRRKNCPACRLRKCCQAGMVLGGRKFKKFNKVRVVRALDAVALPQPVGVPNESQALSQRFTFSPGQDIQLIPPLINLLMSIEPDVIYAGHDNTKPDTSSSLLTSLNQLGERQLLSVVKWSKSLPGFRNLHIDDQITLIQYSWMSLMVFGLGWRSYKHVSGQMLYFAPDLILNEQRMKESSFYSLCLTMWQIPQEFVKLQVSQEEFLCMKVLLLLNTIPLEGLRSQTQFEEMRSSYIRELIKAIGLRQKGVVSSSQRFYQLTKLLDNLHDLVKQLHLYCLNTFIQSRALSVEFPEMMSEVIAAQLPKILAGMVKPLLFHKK

Experiment [3] can be described thus: qHTS assay to identify small molecule antagonists of the progesterone receptor (PR) signaling pathway - cell viability counter screen (AID 1346798). Also: nearly all actives have a fitted effect of over 50% in size. Also: potency is read from the fitted curve at half-maximal effect. In a few lines: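 Cytotoxicity read as CellTiter-Glo luminescence (30 min, room temperature) in the same wells as the beta-lactamase readout. HEK293T PR-UAS-bla cells in charcoal-stripped 2% FBS received compound and R5020, then 16 h at 37C, 5% CO2.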

Experiment [4] in a line: qHTS assay to identify small molecule agonists of the progesterone receptor (PR) signaling pathway - cell viability counter screen (AID 1346799; calls by dose curve; also: nearly all actives have a fitted effect of over 45% in size; also: potency is read from the fitted curve at half-maximal effect). A digest of the protocol: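 Cytotoxicity measured by CellTiter-Glo luminescence (30 min, RT) in the same wells as the PR beta-lactamase agonist read. Those HEK293T cells had 16 h compound treatment at 37 C in 2% charcoal-stripped FBS medium.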

Experiment [5] in a line: qHTS assay to identify small molecule antagonists of the TGF-beta/Smad signaling pathway - cell viability counter screen (AID 1346824). Also: nearly all actives have a fitted effect of over 50% in size. Also: potency is read from the fitted curve at half-maximal effect. A digest of the protocol:
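Cytotoxicity counter-screen run in the same wells as the beta-lactamase Smad reporter read: CellTiter-Glo luminescence after 30 min at room temperature. HEK 293T SBE-bla cells had 5 hr compound exposure at 37 C with TGF-beta1 (0.25 ng/mL stock).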

The nature of experiment [6]: qHTS assay to identify small molecule agonists of the TGF-beta/Smad signaling pathway - cell viability counter screen (AID 1346829). Also: top concentration of the series differs between compounds; nearly all actives have a fitted effect of over 45% in size. In a few lines:
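In parallel with the Smad reporter read, viability of HEK 293T cells stably carrying SBE-bla is quantified by ATP luminescence following 5 hr compound treatment.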

The nature of experiment [7]: qHTS assay to identify small molecule agonists of the TGF-beta/Smad signaling pathway (AID 1346859; active = well fitted activation curve with a large enough effect in the signal ratio in the repeat runs, not every such curve was filed as active; the % refers to the signal ratio; also: series mostly up to about 77 µM). A digest of the protocol: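 Fluorescence (ex 405 nm; em 460 and 530 nm) was read 2 h after LiveBLAzer FRET substrate at RT. The preceding compound treatment of overnight-plated SBE-bla HEK293T cells lasted 5 h at 37 C.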
The target of experiment [8] is Thyrotropin-releasing hormone receptor (Homo sapiens) (UniProt P34981). Nature of the experiment: qHTS assay to identify small molecule antagonists of the thyrotropin-releasing hormone receptor (TRHR) signaling pathway (AID 1346877; active = well fitted inhibition curve with a large enough effect in the repeat runs, not every such curve was filed as active; also: series mostly up to about 51 µM). In a few lines:
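Overnight-plated (18 h, 37 °C) HEK293 cells expressing TRHR were dye-loaded 2 h, treated with compound, then stimulated with TRH at 1 nM final. Fluorescence intensity was captured every second for 3 min.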

Experiment [9] shares this target. Description: qHTS assay to identify small molecule agonists of the thyrotropin-releasing hormone receptor (TRHR) signaling pathway (AID 1346891; calls by dose curve; also: series mostly up to about 58 µM). In a few lines:
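Agonist-mode intracellular calcium readout: kinetic fluorescence over 3 min at 1 s intervals after compound addition to TRHR-HEK293 cells (18 h seeded, 2 h dye-loaded at 37 C). Fifteen concentrations, triplicates.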

Experiment [10] is described as follows: Human pregnane X receptor (PXR) small molecule agonists, qHTS cell viability counter screen (AID 1346977). Also: nearly all actives have a fitted effect of over 50% in size. Also: potency is read from the fitted curve at half-maximal effect. A digest of the protocol: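 Same-well viability read: CellTiter-Fluor added after 23 hr compound exposure, fluorescence measured 1 hr later. Cells were PXR-Luc HepG2 seeded at 2,000/well in 5% charcoal-stripped FBS medium, rested 5 hr before dosing at 37 C.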

A short description of experiment [11]: Caspase-3/7 induction in HepG2 cells by small molecules, qHTS assay (AID 1346978). Also: nearly all actives have a fitted effect of over 15% in size. In a few lines:
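Caspase-3/7 induction was measured by Caspase-Glo 3/7 luminescence (30 min, room temperature) after a 17 hr compound exposure of wild-type HepG2 cells seeded at 2,000 per well and pre-incubated 5 hr.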

A short description of experiment [12]: Caspase-3/7 induction in CHO-K1 cells by small molecules, qHTS cell viability counter screen (AID 1346979). Also: nearly all actives have a fitted effect of over 35% in size. Also: potency is read from the fitted curve at half-maximal effect. In a few lines:
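Cytotoxicity counter screen: CellTiter-Fluor added to compound-treated wild-type CHO-K1 cells at 16 h (37C, 5% CO2), fluorescence measured 1 h later; same wells as caspase-3/7 measurement.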

The nature of experiment [13]: Caspase-3/7 induction in CHO-K1 cells by small molecules, qHTS assay (AID 1346980). Also: nearly all actives have a fitted effect of over 15% in size. A digest of the protocol: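 Luminescent Caspase-Glo 3/7 read (30min, room temperature) quantified apoptosis induction. Cells were wild-type CHO-K1, treated with compound for 17hr at 37 C and 5% CO2.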
Experiment [14] in a line: Caspase-3/7 induction in HepG2 cells by small molecules, qHTS cell viability counter screen (AID 1346981). Also: nearly all actives have a fitted effect of over 30% in size. Also: potency is read from the fitted curve at half-maximal effect. In a few lines:
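Treatment of HepG2 cells with DMSO-delivered compounds ran 16 hr at 37 C following a 5-hr pre-incubation of 2,000 cells/well. CellTiter-Fluor fluorescence, read after 1 hr, served as the viability measure in a qHTS format.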

The target of experiment [15] is Cytochrome P450 2D6 (Homo sapiens) (UniProt P10635). Description: Cytochrome P450 Family 2 Subfamily D Member 6 (CYP2D6) small molecule antagonists: luciferase reporter qHTS assay (AID 1671196). Also: nearly all actives have a fitted effect of over 50% in size. Also: potency is read from the fitted curve at half-maximal effect. In a few lines: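 Chemicals tested for interference with CYP2D6 activity; proluciferin substrate, NADPH regeneration, 1 h at room temperature, luminescent detection.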
Cytochrome P450 2D6 (Homo sapiens), sequence (P10635 whole entry, looked up): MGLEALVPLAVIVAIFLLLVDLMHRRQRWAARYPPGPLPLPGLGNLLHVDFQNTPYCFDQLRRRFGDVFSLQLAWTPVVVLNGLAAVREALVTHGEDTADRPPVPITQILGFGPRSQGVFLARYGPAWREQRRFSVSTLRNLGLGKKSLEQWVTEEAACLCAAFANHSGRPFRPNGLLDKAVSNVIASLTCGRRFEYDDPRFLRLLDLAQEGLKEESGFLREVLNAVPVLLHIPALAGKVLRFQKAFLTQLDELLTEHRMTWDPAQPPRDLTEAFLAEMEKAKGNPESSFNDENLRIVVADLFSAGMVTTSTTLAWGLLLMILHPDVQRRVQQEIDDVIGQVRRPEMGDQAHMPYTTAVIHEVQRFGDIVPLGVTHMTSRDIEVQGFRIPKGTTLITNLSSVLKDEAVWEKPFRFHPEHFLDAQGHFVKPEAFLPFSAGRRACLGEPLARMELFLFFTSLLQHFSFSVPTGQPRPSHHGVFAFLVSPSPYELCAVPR
(In general: A reporter such as luciferase makes a cellular process visible.)

In experiment [16] the target is Nuclear receptor subfamily 1 group I member 2 (Homo sapiens) (UniProt O75469). Nature of the experiment: Human pregnane X receptor (PXR) small molecule agonists, qHTS assay (AID 1346982). Also: nearly all actives have a fitted effect of over 35% in size. Also: potency is read from the fitted curve at half-maximal effect. In a few lines:
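Stable HepG2 line reporting PXR-mediated CYP3A4 expression via luciferase. Treatment: 24 hr with compounds in DMSO at 37 C. Detection: ONE-Glo luminescence.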

The target in experiment [17] is Progesterone receptor (Homo sapiens) (UniProt P06401). Description: qHTS assay to identify small molecule agonists of the progesterone receptor (PR) signaling pathway (AID 1346784; calls by dose curve; also: nearly all actives have a fitted effect of over 30% in size). A digest of the protocol: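 Agonist qHTS: compounds pinned onto 3,000 PR-UAS-bla HEK 293T cells per well in charcoal-stripped serum medium, 16hr at 37C, then beta-lactamase activity measured by LiveBLAzer FRET fluorescence after 2 hours at room temperature.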

Experiment [18] addresses Nuclear receptor subfamily 1 group I member 2 (Rattus norvegicus) (UniProt Q9R1A7). Description: Rat pregnane X receptor (rPXR) activation by small molecules, qHTS assay (AID 1346983). Also: nearly all actives have a fitted effect of over 20% in size. Conditions: rPXR luciferase reporter cells, One-Glo luminescence, 24 h; stronger effect = higher value. In a few lines:
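Luminescent readout (One-Glo luciferase, 30 min room temperature) followed 24 hr compound treatment at 37 C of rPXR cells plated 2,000 per well and preincubated 5hr; qHTS format with compounds delivered in DMSO.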

Experiment [19] addresses Nuclear receptor subfamily 1 group I member 2 (Homo sapiens) (UniProt O75469). Description: Human pregnane X receptor (PXR) activation by small molecules, qHTS assay (AID 1346985). Also: nearly all actives have a fitted effect of over 40% in size. A digest of the protocol:
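DPX-2 cells (HepG2 co-transfected with a PXR response element and a CYP3A4-promoter luciferase construct) were seeded at 2,000 per well, rested 5 hr at 37C, then exposed to DMSO-dissolved compounds for 24 hr. Activation was read as luciferase luminescence.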
% is scaled to controls: 0 for no effect and ±100 for the full control effect.

Nuclear receptor subfamily 1 group I member 2 (Homo sapiens), sequence (O75469 whole entry, looked up): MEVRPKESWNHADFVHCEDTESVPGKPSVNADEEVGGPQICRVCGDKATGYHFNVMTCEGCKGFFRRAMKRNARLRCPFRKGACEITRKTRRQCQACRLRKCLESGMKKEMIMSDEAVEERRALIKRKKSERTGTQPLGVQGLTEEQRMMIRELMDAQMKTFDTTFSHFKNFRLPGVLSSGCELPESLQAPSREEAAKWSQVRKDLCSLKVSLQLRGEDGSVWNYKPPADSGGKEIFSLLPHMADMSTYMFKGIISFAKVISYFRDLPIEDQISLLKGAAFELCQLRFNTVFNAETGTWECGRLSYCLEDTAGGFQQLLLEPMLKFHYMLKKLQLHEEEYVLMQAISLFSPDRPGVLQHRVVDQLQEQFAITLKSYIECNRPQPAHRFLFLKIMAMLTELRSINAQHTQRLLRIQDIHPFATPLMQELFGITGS
Thyrotropin-releasing hormone receptor (Homo sapiens), sequence (P34981 whole entry, looked up): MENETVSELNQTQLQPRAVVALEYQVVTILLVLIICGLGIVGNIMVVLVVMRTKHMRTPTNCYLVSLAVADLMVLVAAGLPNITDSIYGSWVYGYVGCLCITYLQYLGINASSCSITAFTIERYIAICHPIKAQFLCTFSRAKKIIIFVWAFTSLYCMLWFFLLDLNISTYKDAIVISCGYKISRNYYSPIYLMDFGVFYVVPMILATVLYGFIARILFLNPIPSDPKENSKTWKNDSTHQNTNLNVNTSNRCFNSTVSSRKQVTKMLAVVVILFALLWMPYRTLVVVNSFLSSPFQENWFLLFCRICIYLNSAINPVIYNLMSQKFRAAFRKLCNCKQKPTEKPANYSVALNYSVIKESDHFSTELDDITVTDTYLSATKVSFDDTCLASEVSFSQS
Nuclear receptor subfamily 1 group I member 2 (Rattus norvegicus), sequence (Q9R1A7 whole entry, looked up): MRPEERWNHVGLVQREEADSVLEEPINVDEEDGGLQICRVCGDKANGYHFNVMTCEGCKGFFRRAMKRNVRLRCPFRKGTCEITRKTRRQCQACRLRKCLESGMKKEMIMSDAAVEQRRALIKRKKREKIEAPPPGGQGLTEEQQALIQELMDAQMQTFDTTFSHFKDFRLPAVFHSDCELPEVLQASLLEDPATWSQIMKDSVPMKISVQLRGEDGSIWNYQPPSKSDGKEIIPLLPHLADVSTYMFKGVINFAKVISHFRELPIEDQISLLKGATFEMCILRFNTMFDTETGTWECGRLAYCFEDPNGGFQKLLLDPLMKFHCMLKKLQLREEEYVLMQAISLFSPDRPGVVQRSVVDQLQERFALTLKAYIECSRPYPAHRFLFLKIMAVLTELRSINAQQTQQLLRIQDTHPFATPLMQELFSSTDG

Turning to `CCC(=O)OC(=O)CC`, the Potency entry in experiment [1], in [2], in experiment [3], in experiment [5], in experiment [6] and in experiment [7] was “inactive” throughout. Besides, the Potency entry in experiment [8], in experiment [10], in experiment [11], in [12], in experiment [13] and in experiment [14] was “inactive” throughout. Further, the Potency in experiment [4] is 54 µM (active); in [15], 62.8 µM (active). In experiment [9], the outcome was inactive.
Turning to `CCCC[P+](C)(CCCC)CCCC`, the Potency entry in experiment [1], in experiment [2], in experiment [3], in experiment [5], in experiment [6] and in experiment [7] was “inactive” each time. Besides, the Potency result in [8], in experiment [10], in experiment [11], in experiment [12], in [13] and in experiment [14] was “inactive” throughout. In [9], the call was inactive. Further, the Potency in experiment [16] was 61.9 µM (active); in experiment [15], 0.203 µM (active).
In the case of `CN(C)[C@@H](CCOc1cccc2ccccc12)c1ccccc1`, the Potency result in [1], in experiment [17], in experiment [6], in [7], in experiment [8] and in [13] was “inactive” each time. In experiment [9], the call was inactive. In experiment [15], the Potency is 0.871 µM (active).
As to `OC/C=C/CO`, the Potency entry in experiment [1], in experiment [2], in [3], in experiment [5], in experiment [6] and in [7] was “inactive” each time. The Potency entry in experiment [8], in [10], in experiment [12], in [13], in experiment [14] and in [16] was “inactive” throughout. In addition, in experiment [9], the result was inactive. Moreover, the Potency in experiment [15] was 17.8 µM (active).
On to `CCCCCCCCCCC[C@@H](C[C@@H]1OC(=O)[C@H]1CCCCCC)OC(=O)[C@H](CC(C)C)NC=O`, for which the Potency entry in experiment [1], in experiment [17], in [3], in experiment [5], in [6] and in experiment [8] was “inactive” each time. The Potency result in [11], in experiment [13], in experiment [14], in [16], in [19] and in experiment [15] was “inactive” in each case. The call in [9] was inactive. For the same compound, in experiment [12], the Potency was 16.8 µM (active). In addition, in experiment [18], the max activation is -3.72%.
Take `CCCCCCCCCCCCCC[N+](C)(C)C`: the Potency entry in [1], in [17], in experiment [11], in experiment [13], in experiment [16] and in [19] was “inactive” each time. Besides, the Potency is 48.5 µM (active) and 33.5 µM (active) in experiment [3]; 42.2 µM (active) and 54.9 µM (active) in experiment [5]; 52.7 µM (active) and 27.3 µM (active) and 26.6 µM (active) in experiment [10]; 59.1 µM (active) and 38.5 µM (active) in experiment [12]; 61.1 µM (active) in experiment [14]; 3.06 µM (active) and 3.17 µM (active) and 3.47 µM (active) in [15]. For the same compound, the max activation in [18] is -17%.
Take `Clc1ccnc(Cl)n1`: the Potency entry in [1], in [17], in experiment [5], in experiment [6], in experiment [7] and in experiment [8] was “inactive” throughout. Further, the Potency result in experiment [10], in [11], in [12], in [13], in experiment [14] and in experiment [16] was “inactive” in each case. For the same compound, the Potency entry in experiment [15] was “inactive”. In experiment [9], the compound was called inactive.
With `CC(C)(C)NSc1nc2ccccc2s1`, the Potency result in experiment [1], in experiment [2], in [3], in [4], in experiment [5] and in experiment [6] was “inactive” throughout. Further, the Potency result in experiment [7], in experiment [10], in experiment [12], in experiment [13] and in experiment [14] was “inactive” each time. The Potency in experiment [16] is 49.4 µM (active).
